# Results from PubChem BioAssay (EPA / NIEHS).
# Where a structure was tested more than once in an assay, its records may differ in their call. The source made the active and inactive calls. Rule for the calls: active = hit-call score of the fitted dose curve at least 0.9, where 1 is the maximum; inactive = score below 0.9.
# Test: CCTE_Mundy_HCI_Cortical_NOG_BPCount: CCTE's Neurite Outgrowth Assay in rat cortical cells for Branch Point Count, Mundy Lab (AID 2284237);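 for AC50: branch points counted about two days after chemical exposure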
# Method: CCTE_Mundy_HCI_Cortical_NOG is a multiplexed, cell-based-readout assay that uses rat primary cortical cells with measurements taken at 50.33 hours after chemical dosing in a microplate: 96-well plate.CCTE_Mundy_HCI_Cortical_NOG_BPCount is one of four components of the CCTE_Mundy_HCI_Cortical_NOG assay. It measures neurite outgrowth related to the number of branch points using High Content Imaging of fluorescently labelled markers.[…] Using a type of morphology reporter, loss -of-signal activity can be used to understand developmental effects.
# Exposure starts 2 hours post-plating by adding 10 ul of the working solution to 90 ul of media in the wells for a 1/10 dilution. Forty-eight hours after chemical treatment cells are fixed by direct addition of 100 ul of warm (37C) Dulbecco's phosphate buffered saline (DPBS) fixative solution containing 8% paraformaldehyde, 8% sucrose, and 0.1% of 3 mg/ml Hoechst 33342 into each well. Primary antibodies are prepared by dilution in Immunocytochemical Staining Buffer (ISB), 10X Dulbecco's PBS, 0.1% Saponin, 5% Bovine Serum Albumin, 0.5% NaN3 (Sodium Azide) and betaIII-tubulin (rabbit anti-betaIII-tubulin, 1:800) followed by Alexa Fluor-488 secondary (1:500) to label neuronal cell bodies and neurites. A Cellomics ArrayScan VTi HCS Reader is used for automated image acquisition and analysis of neurite outgrowth.
SMILES,AC50,outcome
CC1(c2ccc(Oc3ccccc3)cc2)OC(=O)N(Nc2ccccc2)C1=O (stereo not given),50 µM (active),–
CC1(C)C(C=C(Cl)Cl)C1C(=O)OC(C#N)c1ccc(F)c(Oc2ccccc2)c1 (stereo not given),63.1 µM (active),inactive
COP(=S)(OC)Oc1ccc([N+](=O)[O-])cc1,23.2 µM (active),–
COP(=O)(OC)OC=C(Cl)Cl,70 µM (active),inactive
CCC(C)(C)C(=O)OC1=C(c2ccc(Cl)cc2Cl)C(=O)OC12CCCCC2,–,inactive
O=C(O)COc1ccc(Cl)cc1Cl,–,inactive
O=[N+]([O-])/N=C1\NCCN1Cc1ccc(Cl)nc1,–,inactive
O=C(O)C(F)(F)C(F)(F)C(F)(F)C(F)(F)C(F)(F)C(F)(F)C(F)(F)F,–,inactive
CC(C)N(C(=O)COc1nnc(C(F)(F)F)s1)c1ccc(F)cc1,–,inactive
CC[C@H](C)[C@H]1O[C@]2(C=C[C@@H]1C)C[C@@H]1C[C@@H](C/C=C(\C)[C@@H](O[C@H]3C[C@H](OC)[C@@H](O[C@H]4C[C@H](OC)[C@@H](O)[C@H](C)O4)[C@H](C)O3)[C@@H](C)/C=C/C=C3\CO[C@@H]4[C@H](O)C(C)=C[C@@H](C(=O)O1)[C@]34O)O2 (tested in a mixture with another compound),8.26 µM (active),–
CNC(=O)CSP(=S)(OC)OC,–,inactive
O=S1OCC2C(CO1)C1(Cl)C(Cl)=C(Cl)C2(Cl)C1(Cl)Cl (stereo not given),21.4 µM (active),–
O=S(=O)(O)C(F)(F)C(F)(F)C(F)(F)C(F)(F)C(F)(F)C(F)(F)C(F)(F)C(F)(F)F,–,inactive
